Screens from PubChem.
A selection: hits, their analogues and other compounds. The true share with any hit is near 3.5%.
TEAD-YAP block: TEAD-YAP interaction inhibition; HEK-TIYL cells, TEAD-Gal4/YAP UAS-luciferase luminescence; inhibition, % at 9.12 µM; 1.4% of 640,000 active; in the data active = inhibition above about 32%;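 also: 0% = median of test compound wells and 100% = reference inhibitor wells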
GPR151 ag: activators of human GPR151 | 1% of 650,000 active | Q8TDV0 | activation, % at 11.2 µM | AID 1508602 | PathHunter beta-arrestin GPR151 cells, luminescence; in the data active = activation above about 4.9%;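 also: 0% = median of compound wells and 100% = cells with positive control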
MITF inh: blocks human microphthalmia-associated transcription factor; AlphaScreen MITF homodimerization, bead proximity signal; inhibition, % at 2.6 µM; 0.91% of 650,000 active; in the data active = inhibition above about 50%;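 also: 0% = vehicle wells with protein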
Target sequence (O75030 whole entry, looked up): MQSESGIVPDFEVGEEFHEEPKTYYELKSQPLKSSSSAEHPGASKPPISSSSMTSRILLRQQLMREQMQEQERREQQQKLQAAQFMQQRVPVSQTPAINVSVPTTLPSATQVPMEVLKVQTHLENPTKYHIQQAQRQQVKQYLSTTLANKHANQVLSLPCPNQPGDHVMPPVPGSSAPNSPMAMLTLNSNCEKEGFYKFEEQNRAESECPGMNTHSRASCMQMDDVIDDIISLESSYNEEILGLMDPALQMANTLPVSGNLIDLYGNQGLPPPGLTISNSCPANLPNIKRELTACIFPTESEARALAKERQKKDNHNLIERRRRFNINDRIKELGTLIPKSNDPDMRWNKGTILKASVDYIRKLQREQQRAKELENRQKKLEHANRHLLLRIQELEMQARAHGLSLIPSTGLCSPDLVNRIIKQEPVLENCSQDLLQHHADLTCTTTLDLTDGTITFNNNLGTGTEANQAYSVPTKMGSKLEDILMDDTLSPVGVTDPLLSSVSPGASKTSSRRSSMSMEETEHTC
FBW7 act: activators of human E3 ligase FBW7. Q969H0. AlphaScreen FBW7–phospho-cyclin E peptide binding, activator screen. normalized activity (activation), % at 26.1 µM. 0.13% of 650,000 active. AID 1259310; in the data active = normalized activity above about 1.9%;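 also: purified mutant Fbw7 with reduced substrate affinity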
The depositor's hits bear a star.

SMILES | TEAD-YAP block | GPR151 ag | MITF inh | FBW7 act
CSCCOC(=O)c1[nH]c2c(c1C)C(=O)CC(c1ccccc1)C2 (stereo not drawn) | 45* | 2 | -2 | 0
COc1cc(C2C=C(c3ccc(Cl)cc3)Nc3nnnn32)cc(OC)c1OC (stereo not drawn) | 55* | -1 | 23 | 1
Cc1nc(-c2ccc3cnc(Nc4ccc(-n5cnc(N6CCOCC6)n5)cc4)nc3c2)n[nH]1 | 29 | 0 | 42 | 1
COc1cc(Nc2nccn3c(-c4ccc(F)cc4)cnc23)cc(OC)c1OC | 51* | 0 | 3 | 0
COC(=O)C1CCN(Cc2ccc3c(c2)CN(C(=O)Cc2cccc(F)c2)CCO3)CC1 | 6 | -1 | 18 | 2.1*
COc1cccc(CNCC2CCCO2)c1OC (stereo not drawn) | 0 | 1 | 4 | 0
COCCCNc1nccn2c(-c3ccc(OC(F)(F)F)cc3)cnc12 | -6 | -1 | 19 | 0
COc1ccc(OC)c(CNCc2ccco2)c1 | 4 | 1 | 4 | 0
O=[N+]([O-])c1cc([N+](=O)[O-])c(N2CCCCC2)cc1Cl | -1 | 4 | 11 | 0
CCN1/C(=C/c2ccc3cc(C)ccc3[n+]2C)Sc2ccccc21 | 76* | 2 | 23 | 0
COC(=O)c1ccc(NC(=O)/C(=C\c2ccc(F)cc2)NC(=O)c2ccccc2OC)cc1 | 6 | -1 | -1 | 0
COc1ccccc1CC(=O)Nc1cnc2cnc(-c3ccc(O)cc3)cn12 | 1 | 1 | 2 | -1
CC(=O)NC(c1ccc(C(C)C)cc1)c1cc(Cl)c2cccnc2c1O (stereo not drawn) | 38* | -2 | 11 | 0
C=CCN(c1ccccc1)S(=O)(=O)c1ccc(F)c(C(=O)NCCc2ccccc2)c1 | 35* | 0 | 2 | 0
COc1ccc(CCn2c(SCC(=O)N3CCN(c4ccccc4OC)CC3)nc3ccsc3c2=O)cc1OC | 51* | -1 | 7 | 0
Cc1ccc(-n2ncc3c(NC(C)(C)C)ncnc32)cc1 | 49* | 2 | -3 | 0
Nc1ccc(-c2nc3cc(N)ccc3o2)cc1 | 49* | -4 | 7 | 0
O=C(NC1CCCCC1N1C(=O)CSC1=O)c1ccco1 (stereo not drawn) | 8 | -1 | 16 | 0
O=C(CCS(=O)(=O)c1cc2c(cc1Cl)NC(=O)CO2)NCc1ccccn1 | 6 | 3 | 4 | 0
COc1ccc(-c2cn3ccccc3n2)cc1F | 55* | -8 | 9 | 0
O=C(Nc1nc2ccccc2[nH]1)c1cccc(Br)c1 | -27 | -2 | 8 | 0
Cc1cc(Sc2nc3c(C)cccn3c(=O)c2C=O)ncn1 | -2 | 0 | -1 | 1.9*
COc1ccc2c(c1)CC(C(=O)Nc1ccc(-c3cn[nH]c3C)cc1OCCO)CO2 (stereo not drawn) | 55* | -1 | 20 | 1
COc1ccc(C2=NN(C(=O)CSc3nnc(CNC(=O)c4ccco4)n3-c3cc(C)ccc3C)C(c3ccc(OC)cc3)C2)cc1 (stereo not drawn) | -5 | 1 | -1 | 3.6*
COCCN=c1scc(-c2cccc3ccccc23)n1/N=C/c1ccc[nH]1 | 43* | 2 | 10 | 0
SMILES | TEAD-YAP block | GPR151 ag | MITF inh | FBW7 act
Cc1cc(Nc2ccc3c(c2)OCO3)nc(-n2nc(C)cc2C)n1 | 61* | -1 | -5 | 0
OCC1CCCN1c1cc(NCCc2ccc(O)cc2)ncn1 (stereo not drawn) | 48* | -1 | 10 | 0
O=c1c(CN2CCN(c3cccc(Cl)c3)CC2)coc2ccccc12 | 43* | 0 | 53* | 0
COc1ccc2nc(Nc3nc(-c4cccnc4)cs3)sc2c1 | 4 | 0 | 14 | 0
CCN(Cc1ccccc1)S(=O)(=O)c1cc(C(=O)Nc2ccc(Br)cc2)ccc1F | 50* | 1 | -1 | 0
Nc1nnc(SCC(=O)NCCCCNC(=O)CSc2nnc(N)s2)s1 | -2 | 1 | -1 | 0
COCCCNC(=O)Cc1cn(C)c2ccccc12 | -5 | 0 | -8 | 0
Oc1ccc(-c2cnc3c(Nc4ccc5[nH]ccc5c4)nccn23)cc1 | 69* | 0 | 8 | 0
COc1ccc(CNc2ccnc3c(-c4ccc(OC)cc4)cnn23)cc1 | 12 | 2 | -1 | 0
O=C(Nc1ccc(Br)cc1)c1ccc(F)c(S(=O)(=O)N2CCCc3ccccc32)c1 | 46* | -1 | -6 | 0
O=C(Cn1nnc(-c2ccccc2)n1)N/N=C/c1ccccc1C(F)(F)F | 0 | 1 | 12 | 0
CC(=O)Nc1ccccc1NS(=O)(=O)c1ccc2ccccc2c1 | 53* | 1 | 9 | 1
O=c1c2cc3ccccc3cc2[nH]c(=S)n1CCCN1CCCCCC1 | -26 | -1 | 0 | 1
O=C(c1nn2c(C(F)(F)F)cc(-c3ccco3)nc2c1Cl)N1CCN(c2ccc(F)cc2)CC1 | 3 | 0 | 7 | 0
O=C(Nc1ccc(N2CCCC2=O)cc1)c1ccco1 | 59* | -9 | -16 | 0
O=C(Nc1ccc(N2CCCCC2)cc1)c1ccccc1F | 70* | -7 | 8 | 0
COc1ccc(Nc2nc(NCc3ccco3)c3ccccc3n2)cc1 | 50* | 2 | 7 | 0
Cc1ccc(C(=O)/C=C/Nc2ccc(Br)cc2F)o1 | 77* | 0 | 6 | 0
COc1ccc(C(=O)N/C(=C/c2ccccc2Cl)C(=O)NC(CC(C)C)C(=O)O)cc1 (stereo not drawn) | 7 | 1 | 0 | 0
Cc1ccc(N2CCN(C(=O)Cc3nn(C)c(=O)c4ccccc34)CC2C)cc1 (stereo not drawn) | 38* | 0 | 5 | 0
Cc1c(C)n(CC(O)CNc2ccccc2)c2ccccc12 (stereo not drawn) | 0 | 3 | 59* | 0
Oc1c(C(Nc2ncccn2)c2ccc(F)cc2)ccc2cccnc12 (stereo not drawn) | 1 | 2 | 15 | 0
COc1ccc(S(=O)(=O)NCC2CCN(Cc3ccco3)CC2)c(OC)c1 | -5 | 2 | 12 | 0
Cc1cc(C)nc(-n2ncc(Cl)c(Cl)c2=O)n1 | 86* | -1 | 9 | 0
NC(=O)N/N=C/c1cccc(C(=O)O)c1O | 3 | 1 | -6 | 0
SMILES | TEAD-YAP block | GPR151 ag | MITF inh | FBW7 act
c1ccc2c(c1)CCN(c1nc(NCCN3CCOCC3)c3ncn(-c4ccsc4)c3n1)C2 | -1 | 0 | 10 | 0
COc1ccc(/C=N/Nc2ncnc(N)c2[N+](=O)[O-])cc1OC | -22 | -1 | 26 | 0
COc1cccc(C(=O)Nn2c(-c3ccc(C(C)(C)C)cc3)nc3ccccc3c2=O)c1 | 42* | 1 | 7 | 0
O=C(NC1CCCC1)C(c1ccco1)N(Cc1cccs1)C(=O)c1ccco1 (stereo not drawn) | -5 | 1 | 8 | 0
CC1CCc2c(sc(NC(=O)c3ccco3)c2C(N)=O)C1 (stereo not drawn) | -52 | 0 | 9 | 0
CNC(=O)C(NC(=O)c1ccccc1)=C1CCCCC1 | 43* | -1 | -3 | 0
CCN(CC)C(=O)C1CCCN(Cc2cc(C)c(OC)cc2C)C1 (stereo not drawn) | -5 | -1 | 13 | 0
